# High-throughput results as filed in PubChem BioAssay.
# aSyn 5UTR act = Activators working through SNCA 5'UTR binding (MLPCN) | alpha-synuclein 5'UTR reporter, activators screen | activity score, % (tested at 7.5 µM), hits read low | actives 7.1% (n = 300,000); in the data active = activity score below about -60%
# Active calls of the source: *. A selection follows.
SMILES,aSyn 5UTR act
CCOc1ccc(/C(O)=C2/C(=O)C(=O)N(c3nc(C)c(C)s3)C2c2ccco2)cc1 (stereo not drawn),-85*
Cc1cc2ccccn2c1C(=O)Nc1cccc(Cl)c1,-113*
Cc1ccnc(NC(=O)C2CC(=O)N(Cc3ccccc3)C2)c1 (stereo not drawn),-112*
Cc1cc(C)c2ccc(N)nc2c1O,65
CSc1ccccc1NC(=O)Nc1cccc(F)c1,-82*
COc1ccc(SCC(=O)c2cc(C)c(OC(=S)N(C)C)c(C)c2)cc1,-82*
Cc1cccn2c(=O)c3cc(C(=O)N4CCCCC4)sc3nc12,-64*
O=c1cc(-c2ccccc2)nc2cc(-c3ccc(F)cc3)[nH]n12,-109*
O=C(O)c1ccc(-c2noc(-c3cccc(F)c3)n2)cc1,-96*
CC(Nc1ccc2c(c1)OCCO2)C(=O)N1CCc2ccccc21 (stereo not drawn),-65*
C=CCOc1ccc(/C(O)=C2/C(=O)C(=O)N(CCCn3ccnc3)C2c2cccs2)cc1 (stereo not drawn),-82*
COc1ccc(OC)c(NC(=O)NC2(C(F)(F)F)Oc3ccccc3O2)c1,-73*
Cc1ccc(NC(=O)c2nc3nccc(C)n3n2)c(C)c1,-64*
CN(Cc1nc(-c2cccs2)no1)CC(O)c1ccccc1 (stereo not drawn),-62*
COc1ccccc1Cn1nnc2c(=O)[nH]c(C3CCN(C(=O)c4ccccc4Cl)CC3)nc21,60
COc1ccc2c(c1OC)C(=O)N(c1cccc(C)c1)C2,-114*
C(=C\n1nnc2ccccc21)/c1ccc[nH]1,-72*
CC(=C/c1ccccc1)/C=N/NC(=O)c1cnccn1,-190*
O=[N+]([O-])c1ccc(N2CCc3ccccc3C2)cc1,-117*
CC(=O)N(C)c1ccc(NC(=O)Nc2ccc(C)cc2)cc1,-76*
CC(=O)c1cccc(NC(=O)N2CCc3ccccc3C2)c1,-171*
Fc1cccc(Cl)c1Cc1noc(/C=C/c2ccccc2)n1,-209*
O=c1c2ccccc2nnn1COc1cccc2ccccc12,-147*
CCc1ccc(NC(=O)c2cnc3n(c2=O)CCS3)cc1,-185*
CN(C)c1ccc(/C=N\Nc2ccccn2)cc1,-232*
SMILES,aSyn 5UTR act
Cc1ccc2nc(-c3ccc(NC(=O)CN4C(=O)c5ccccc5C4=O)cc3)sc2c1,-200*
Cc1ccn2c(NCc3ccccc3)c(-c3cccs3)nc2c1,-100*
O=C(N/N=C/c1ccc(-c2cccc([N+](=O)[O-])c2)o1)c1cccs1,-118*
Cc1ccc(C=Nc2ccc(N(C)C)cc2)o1,-139*
Cc1ccc(O)c(N=Nc2ccc(S(=O)(=O)N3CCCC3)cc2)c1,-70*
Cc1ccc(S(=O)(=O)c2cc3c(=O)n4ccccc4nc3n(CCc3ccccc3)c2=N)cc1,-231*
O=C(Nc1nccs1)c1ccc2c(=O)n3c(nc2c1)CCCCC3,-129*
O=C(NCCN1C(=O)C2C3C=CC(C3)C2C1=O)Nc1ccc(Br)cc1 (stereo not drawn),-144*
CCOC(=O)c1ccc(Nc2ncnc3ccccc23)cc1,-93*
Fc1ccccc1-c1nc(-c2ccccc2)no1,-97*
O=c1[nH]c2ccccc2c2nc3ccccn3c12,-113*
Cc1ccc(NC(=O)CCSc2ccccn2)cc1,-145*
CCn1c(/C=C/c2ccccc2)nc2ccccc21,-157*
O=C(NC(=S)NCc1nc2ccccc2[nH]1)c1ccccc1F,-143*
Cc1ccc(C(=O)c2oc3ccccc3c2N)cc1,-66*
CCc1ccc2[nH]c(=O)c(CN(Cc3ccccc3OC)C(=O)Nc3ccccc3OC)cc2c1,-72*
COc1ccc(NC(=O)Cn2nnc(-c3ccccc3NS(=O)(=O)c3ccc(OC)cc3)n2)cc1,107
CC(C)n1c(SCC(=O)N2c3ccccc3Sc3ccccc32)nc2c1c(=O)n(C)c(=O)n2C,58
CC1(C)C=Cc2cc3ccc(=O)oc3cc2O1,-111*
c1ccc(C2Nc3ccccc3-c3nc4ccccc4n32)nc1 (stereo not drawn),-74*
Oc1ccc(/C=N/Nc2cccc(Cl)n2)c(O)c1,-244*
CCCS(=O)(=O)c1nc(S(=O)(=O)c2ccc(C)cc2)c(N2CCC(C(N)=O)CC2)s1,-75*
O=C(Nc1ccc(Cl)cc1)C1C2CCCCC21 (stereo not drawn),-150*
COc1ccc(/C=C/c2cc(-c3ccc(C)cc3)o[n+]2C)cc1,89
Cc1ccc(NC(=O)c2ccc(CSc3nnc(C)s3)cc2)c(C)c1,-68*
SMILES,aSyn 5UTR act
Cc1nnc(N/N=C/c2cccc(OCc3ccc(Cl)c(Cl)c3)c2)n1N,-83*
COCc1cc(=O)n2[nH]c(-c3ccc(C)cc3)cc2n1,-128*
COCCn1c(C)cc(/C=C2/NC(=O)N(c3cccc(Cl)c3)C2=O)c1C,-133*
O=C(NN=C1c2ccccc2-c2ccccc21)c1ccccn1,-134*
Cc1nn(-c2ccccc2)c(C)c1Cc1ccc(O)cc1,-117*
O=C(Nc1nnc(C2CCCCC2)s1)c1ccco1,-178*
O=C(Nc1ccccc1Cl)c1ccc([N+](=O)[O-])o1,-139*
Cc1cc(/C=c2/sc3nc4ccccc4n3c2=O)c(C)n1-c1ccccn1,88
N#Cc1c(N)nc2c(c1N)CC(=O)N2c1ccc(Cl)cc1,-132*
CC1Cc2cc(/C=C3/SC(=S)N(C)C3=O)ccc2O1 (stereo not drawn),-86*
